# Compounds with a hit are over-represented: about 18% of the library has one in this group of screens.
# LDHA inh = blocks human lactate dehydrogenase A; actives 0.15% (n = 480,000); purified LDHA, NADH/diaphorase-resazurin fluorescence; stronger effect = lower value; activity change, % (values are at about 110 or 230 µM); P00338; in the data active means activity change below about -30%; inconclusive means mostly about -25% to -30%;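 further: plate controls were DMSO wells for no effect and wells without enzyme for full effect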
#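 LDH5 2 nM; NADH 0.06 mM, pyruvate 0.2 mM; 200 mM Tris pH 7.4, EDTA, Tween-20; 5 min RT. Detection: diaphorase 0.133 mg/mL + resazurin 37 µM, fluorescence ex540/em590 at 0 and 20 min; normalized to enzyme-free and DMSO wells.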
# VP16 counter = inhibits Gal4-VP16 luciferase reporter, ROR gamma counter-screen; Drosophila S2 Gal4-VP16 UAS-luciferase, luminescence, 20 h; AID 2546; actives 3.5% (n = 310,000); Potency, µM (series often up to 53.6 µM), for the others: at the top dose activity, negative = inhibition, actives largely listed as inhibitors;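 further: Gal4-VP16 expression switched on by copper sulfate through the metallothionein promoter; potency means the concentration at half of the fitted maximal effect; nearly all actives have a fitted effect of over 50% in size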
# IL-1B inflam inh = blocks inflammasome-driven IL-1 beta release; THP-1 LPS/ATP IL-1B secretion, AlphaLISA, 16 h; stronger effect = lower value; activity change, % at 57.5 µM; actives 4.7% (n = 360,000); in the data active means activity change below about -50%; inconclusive means mostly about -30% to -49%
#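 Secreted IL-1B measured by AlphaLISA bead assay after 16 h compound exposure of THP-1 cells; compounds (final up to 57.5 uM) added 1 h before LPS (250 ng/mL) and ATP (1.25 mM) stimulation; lower signal means less secretion.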
# DT40 TDP1 CPT = growth inhibition of DT40 Tdp1-/-;hTDP1 cells with camptothecin (screen for TDP1 inhibitors); chicken DT40 Tdp1-/-;hTDP1 cells + 20 nM CPT, ATP luminescence, 48 h; actives 12% (n = 420,000); Potency, µM (series often up to 46.2 µM), without a hit: at the top dose activity change, negative = growth inhibition, usual class: inhibitors; further: potency means the concentration at half of the fitted maximal effect; nearly all actives have a fitted effect of over 55% in size
#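 Chicken DT40 Tdp1-/- cells stably complemented with human TDP1 were seeded at 400 cells/well in medium containing 20 nM camptothecin, exposed to pin-transferred compounds, and grown at 37 °C for at least 48 hr. Viability was read as ATP luminescence.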
# RORgamma inh = ROR gamma (mouse) transcription inhibition; actives 5.4% (n = 310,000); Drosophila S2 Gal4-RORgamma UAS-luciferase reporter, 20 h; P51450; Potency, µM (highest dose often 53.6 µM), for inactives: at the highest dose activity change, negative = inhibition, usual class: inhibitors; further: potency means the concentration at half of the fitted maximal effect; nearly all actives have a fitted effect of over 60% in size
# Target sequence (P51450 whole entry, looked up, the tested form may be a part): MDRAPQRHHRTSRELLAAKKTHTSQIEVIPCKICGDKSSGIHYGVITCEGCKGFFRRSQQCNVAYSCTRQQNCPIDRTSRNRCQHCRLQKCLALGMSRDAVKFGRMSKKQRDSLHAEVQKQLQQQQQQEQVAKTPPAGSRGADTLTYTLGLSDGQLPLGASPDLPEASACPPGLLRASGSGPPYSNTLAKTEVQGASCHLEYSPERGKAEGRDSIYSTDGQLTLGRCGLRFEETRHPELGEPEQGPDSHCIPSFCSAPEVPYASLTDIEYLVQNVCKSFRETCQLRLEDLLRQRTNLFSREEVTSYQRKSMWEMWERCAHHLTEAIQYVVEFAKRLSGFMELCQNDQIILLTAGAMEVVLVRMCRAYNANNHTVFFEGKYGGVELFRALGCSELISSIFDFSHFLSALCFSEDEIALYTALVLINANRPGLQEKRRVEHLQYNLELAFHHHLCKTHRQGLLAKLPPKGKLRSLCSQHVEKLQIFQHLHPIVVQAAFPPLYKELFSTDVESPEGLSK
#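 Drosophila S2 cells stably expressing Gal4-DBD/mouse RORγ fusion under metallothionein promoter plus UAS-luciferase; compound 1 h, then 700 uM CuSO4 induction for 20 h at ambient temperature; inhibition read as reduced luminescence.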
# DT40 TDP1 no CPT = qHTS for Inhibitors of human tyrosyl-DNA phosphodiesterase 1 (TDP1): qHTS in cells in absence of CPT; DT40 Tdp1-/- hTDP1 cells, no CPT, ATP luminescence, 48 h; Potency, µM (titrated, usually from 46.2 µM), inactives show top-dose activity change, negative = growth inhibition, most hits filed as inhibitors; actives 15% (n = 420,000); further: potency means the concentration at half of the fitted maximal effect; nearly all actives have a fitted effect of over 55% in size
#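 Growth kinetics read by CellTiter-Glo luminescence after ≥48 hr at 37 °C. Cells: DT40 Tdp1-/- stably carrying human TDP1, 400 per well, compound exposure in the absence of CPT (DMSO vehicle).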
# * marks the source's active call; other numbers are inactive results; ? = inconclusive; / = no result given. Unless noted, the call rests on the fitted dose curve; in most records, active means well fitted curve in the direction sought with a large enough effect; inconclusive means small, poorly fitted or top-dose-only effect, or another doubt; inactive means no such curve, though single readings can be large; an effect the other way counts as inactive or inconclusive. Unless noted, on the % scale 0 is the no-effect control and ±100 the full control effect.
SMILES,LDHA inh,VP16 counter,IL-1B inflam inh,DT40 TDP1 CPT,RORgamma inh,DT40 TDP1 no CPT
CC(=O)N1CCc2c(sc(NC(=O)c3ccc4c(c3)OCCO4)c2C#N)C1,-1,9%,25,4.1µM*,4%,3.7µM*
N#Cc1nc(-c2ccccc2F)oc1NCc1ccco1,-11,/,/,/,/,/
C=CCn1c(O)c(N=O)c2cc(C)ccc21,-4,7%,-52*,-33%,24%,?
COc1cccc(Nc2nc(C(N)Cc3ccc(C(F)(F)F)cc3)cs2)n1 (stereo unspecified),-8,/,?,9.2µM*,/,12µM*
O=C(NCc1ccccn1)Nc1ccc(Br)cc1Cl,-13,-2%,?,-28%,37%,-15%
COC(=O)c1cccc(OS(=O)(=O)c2ccc3oc(=O)ccc3c2)c1,5,/,/,/,/,/
CC(=O)c1ccc(NC(=O)CSC2=Nc3ccccc3N=C(c3ccc(F)cc3)C2)cc1,-1,/,/,16µM*,/,9.2µM*
CCc1ccccc1NC(=O)CN1CCN(C(=O)CNC(=O)c2ccc(-c3ccccc3)cc2)CC1,2,/,-3,4.6µM*,/,7.3µM*
N=c1oc2ccc(Br)cc2cc1C(=O)NC1CCCCCC1,2,-1%,-23,16µM*,-7%,9.2µM*
Cc1ccc(C(=O)CSc2nc3ccccc3o2)cc1,2,?,-54*,2%,?,-5%
CN(C)c1cccc2c(C=C(C#N)C#N)ccc(N(C)C)c12,5,-11%,-95*,?,-4%,?
C[C@@]12C(=O)Nc3ccccc3C(=O)N1[C@H]1c3cc(Br)ccc3OC[C@@H]1[C@@H]2c1ccccc1,-9,/,-5,?,/,?
CCCCCCCC(=O)NCc1cccs1,0,/,/,/,/,/
CCc1ccc(C(=O)c2ccccc2C(=O)O)cc1,-10,/,/,/,/,/
CC1(C)CC(=O)C(C=Nc2cccnc2)=C(O)C1,-9,-7%,-2,-13%,-21%,-14%
CC1CCN(c2ccc(C(=O)Nc3ccc4c(c3)OCO4)cc2[N+](=O)[O-])CC1,-7,2%,-141*,10µM*,?,9.2µM*
COc1cc(C(=S)N2CCN(c3cccc(Cl)c3)CC2)ccc1O,-1,-15%,10,10µM*,28%,18µM*
COc1ccc(CC(=O)Nc2nc(-c3ccc(OC)c(OC)c3)cs2)cc1OC,-8,?,-86*,?,?,21µM*
CCCn1c(CCNc2nc(-c3ccc(Cl)c([N+](=O)[O-])c3)cs2)nc2cc(Cl)c(Cl)cc21,1,-5%,34,-11%,?,-5%
CCCOC(=O)c1c(-c2ccc(OC)cc2)csc1NC(=O)c1ccoc1C,-2,/,/,/,/,/
C=CCn1c(=S)[nH]c2nc3c(cc2c1=O)CCCC3,0,7.1µM*,12,?,7.1µM*,?
OC(c1ccccc1)C(Nc1ccccn1)c1ccccc1 (stereo unspecified),-8,/,0,-7%,/,?
C=CCC1(CC=C)CCCN1C(=O)c1cc(COc2ccccc2SC)on1,0,-20%,-1,?,6%,21µM*
COCCn1c(SCC(=O)Nc2ccc(OC)c(S(N)(=O)=O)c2)nc2ccccc21,-2,?,60,16µM*,?,?
COc1ccccc1Nc1nnc(SCC(=O)NC2CC2)s1,2,/,-20,11%,/,-16%
SMILES,LDHA inh,VP16 counter,IL-1B inflam inh,DT40 TDP1 CPT,RORgamma inh,DT40 TDP1 no CPT
CN(Cc1ccc(C#CCCO)cc1)CC1CCCN(CCc2ccc(Cl)cc2)C1 (stereo unspecified),0,2%,-29,18µM*,-32%,15µM*
O=C(NCc1ccco1)Nc1ccc(Br)cc1,-6,?,-10,-19%,26%,?
O=C(Cc1ccccc1)Nc1ccccc1N1CCCC1,-3,6%,2,?,8%,?
COc1ccc(-n2cc(C(=O)NCCc3ccc(C)cc3)c3ccccc3c2=O)cc1,-5,/,/,?,/,21µM*
Cc1ccc(NC(=O)CSc2nccn2-c2ccccc2)cc1,0,/,/,?,/,?
C=CCN1C(=O)/C(=c2\sc3nc(=O)c(Cc4ccccc4)nn3c2=O)c2ccccc21,1,?,-14,-6%,11µM*,-9%
O=C(O)c1ccccc1NSc1ccccc1[N+](=O)[O-],-1,1%,34,9%,32%,-23%
Cc1c(Cl)cccc1NC(=S)NCCc1ccccn1,-7,8.9µM*,/,8%,2.5µM*,-5%
CC1CCN(C(=O)CSc2nc3cc(Cl)ccc3c(=O)n2Cc2ccccc2)CC1,4,/,/,/,/,/
CCCCn1nnnc1C(c1ccccc1)N1CCN(c2ccc(C(F)(F)F)cn2)CC1 (stereo unspecified),-5,/,?,?,/,18µM*
CCOc1ccc(S(=O)(=O)N2CCCC(C(=O)NCc3cccnc3)C2)cc1C (stereo unspecified),-3,-3%,15,?,?,26µM*
CCOc1c(Br)cc(C2CC(=O)Nc3cc(OC)c(OC)cc32)cc1OC (stereo unspecified),-8,?,-2,?,?,23µM*
CCCOc1ccccc1NC(=O)/C=C/C(N)=O,-4,4.5µM*,-6,1.3µM*,4µM*,2.5µM*
Cc1cc2oc(=O)cc(CN(C)C(C)C3CC3)c2cc1C(C)C (stereo unspecified),1,/,/,/,/,/
CC[N+](CC)(CC#Cc1ccccc1)CC(=O)OC,6,/,/,/,/,/
CCOC(=O)C1(Cc2cccc(OC)c2)CCN(Cc2cccc(OC)c2OC)CC1,-5,4%,-65*,?,-6%,18µM*
COc1ccccc1-n1c(SCc2nnnn2-c2ccccc2)nnc1N1CCCCC1,21,/,/,/,/,/
COc1ccc(CNCc2ccc(OC)c3ccccc23)cc1,-11,-10%,-76*,?,-22%,?

# Bioassay records (PubChem BioAssay)
